Data taken from PubChem BioAssay (Tox21).
Records with an inconclusive call do not appear. Calls of active or inactive are those of the source. Unless noted, the call rests on the fitted dose curve; in most records, active means well fitted curve in the direction sought with a large enough effect in the repeat runs; inconclusive means weak or mixed curves; inactive means no such curve, though single readings can be large; an effect the other way counts as inactive or inconclusive.

Experiments:
[1] = qHTS assay to identify small molecule agonists of the endoplasmic reticulum stress response signaling pathway (AID 1159516; active means well fitted activation curve with a large enough effect in the signal ratio in the repeat runs, not every such curve was filed as active; the % refers to the signal ratio; further: on the % scale 0 is the no-effect control and ±100 the full control effect)
In short: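 ER stress element reporter (bla) in HeLa. 1,500 cells/well, overnight attachment; 5 hr compound; 2 hr RT substrate; dual-emission fluorescence.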

[2] = qHTS assay to identify small molecule agonists of the endoplasmic reticulum stress response signaling pathway - cell viability counter screen (AID 1159517; calls by dose curve;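 further: HeLa cells carrying an ER stress response element beta-lactamase reporter; series mostly up to about 61 µM; on the % scale 0 is the no-effect control and ±100 the full control effect; nearly all actives have a fitted effect of over 50% in size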)
In short: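 ESRE-bla HeLa cells, 1,500 per well, seeded overnight then treated with compounds for 5 hr at 37 C. After the beta-lactamase read, viability in the same wells is measured by CellTiter-Glo luminescence after 30 min at room temperature.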

[3] = qHTS assay to identify small molecule antagonists of the retinoid-related orphan receptor gamma (ROR-gamma) signaling pathway - cell viability counter screen (AID 1159520); further: on the % scale 0 is the no-effect control and ±100 the full control effect; nearly all actives have a fitted effect of over 50% in size
In short: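 Tet-on ROR gamma CHO cells were given compounds for 2 hr, then doxycycline hyclate at 1 uM final, and incubated 16 hr at 37 C. Viability was measured as ATP content by CellTiter-Glo luminescence.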

[4] = qHTS assay to identify small molecule agonists of the AP-1 signaling pathway - cell viability counter screen (AID 1159525; calls by dose curve; further: nearly all actives have a fitted effect of over 55% in size)
In short: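 AP-1-bla ME-180 cells in Opti-MEM with 0.5% dialyzed FBS, compound exposure 5 h at 37 C in 15-point titration. Viability read in the same wells as ATP content by CellTiter-Glo luminescence, normalised to tetra-n-octylammonium bromide and DMSO controls.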

[5] = qHTS assay to identify small molecule agonists of the AP-1 signaling pathway (AID 1159526; calls by dose curve; further: on the % scale 0 is the no-effect control and ±100 the full control effect)
[6] = qHTS assay to identify small molecule agonists of the vitamin D receptor (VDR) signaling pathway - cell viability counter screen (AID 743224); further: series mostly up to about 63 µM; on the % scale 0 is the no-effect control and ±100 the full control effect; nearly all actives have a fitted effect of over 50% in size
In short: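 VDR-bla cell line, quantitative HTS format; 16 h compound incubation (37C, 5% CO2); ATP-based CellTiter-Glo luminescence measured in the reporter assay wells.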

[7] = qHTS assay to identify small molecule antagonists of the vitamin D receptor (VDR) signaling pathway - cell viability counter screen (AID 743225); further: on the % scale 0 is the no-effect control and ±100 the full control effect; nearly all actives have a fitted effect of over 50% in size
In short: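 Viability counter screen run in the same wells as the beta-lactamase reporter assay: HEK 293T VDR-UAS-bla cells, 16 h compound exposure at 37C with 3 nM (final) 1-alpha,25-dihydroxyvitamin D3. CellTiter-Glo luminescence, 30 min, room temperature.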

[8] = biological target: Retinoic acid receptor RXR-alpha (Homo sapiens) (UniProt P19793); assay: qHTS assay to identify small molecule agonists of the RXR signaling pathway (AID 1159527; calls by dose curve; further: on the % scale 0 is the no-effect control and ±100 the full control effect; nearly all actives have a fitted effect of over 35% in size)
Retinoic acid receptor RXR-alpha (Homo sapiens), sequence (P19793 whole entry, looked up): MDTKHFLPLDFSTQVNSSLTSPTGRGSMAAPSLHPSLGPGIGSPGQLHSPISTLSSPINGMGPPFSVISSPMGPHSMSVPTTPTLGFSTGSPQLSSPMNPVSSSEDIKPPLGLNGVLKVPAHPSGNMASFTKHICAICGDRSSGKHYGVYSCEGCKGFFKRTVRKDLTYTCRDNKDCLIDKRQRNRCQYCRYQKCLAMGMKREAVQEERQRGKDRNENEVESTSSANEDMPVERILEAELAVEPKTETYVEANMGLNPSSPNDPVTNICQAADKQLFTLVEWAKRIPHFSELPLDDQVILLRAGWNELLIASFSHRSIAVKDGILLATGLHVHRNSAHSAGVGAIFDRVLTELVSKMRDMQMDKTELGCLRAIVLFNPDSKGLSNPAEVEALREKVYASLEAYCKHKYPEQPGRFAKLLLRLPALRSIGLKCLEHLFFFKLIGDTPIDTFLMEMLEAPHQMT
In short: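 Agonist mode; 9-cis retinoic acid positive control. HEK 293T UAS-bla reporter cells, 2% charcoal-stripped FBS, 16 hr compound exposure at 37 C/5% CO2. LiveBLAzer B/G FRET substrate 2 hr RT; ex 405, em 460/530 nm.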

[9] = biological target: Nuclear receptor ROR-gamma (Homo sapiens) (UniProt P51449); assay: qHTS assay to identify small molecule antagonists of the retinoid-related orphan receptor gamma (ROR-gamma) signaling pathway (AID 1159521)
In short: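 Luminescence readout (ONE-Glo, 30 min RT) after 16 h doxycycline induction; loss of signal scored as antagonism. CHO cells with TET-inducible RORγ and RORE-LUC reporter; compounds added 2 h before 1 uM final doxycycline.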

CCCCCCCCCCO[C@@H]1O[C@H](CO)[C@@H](O)[C@H](O)[C@H]1O
inactive: Potency [1] | Potency [2] | Potency [3] | Potency [4] | Potency [5]

C=C(C)C(=O)OCCO
inactive: Potency [6] | Potency [7] | Potency [1] | Potency [2] | Potency [3] | Potency [4] | Potency [5] | Potency [8]

O=C1CCCCCCCCCCCC(=O)OCCO1
inactive: Potency [6] | Potency [1] | Potency [3] | Potency [9] | Potency [4]

CCCCC
inactive: Potency [6] | Potency [1] | Potency [3] | Potency [9] | Potency [5] | Potency [8]

CCN(CC)CCOC(=O)C(c1ccccc1)C1CCCCC1 (stereo not given)
inactive: Potency [6] | Potency [7] | Potency [1] | Potency [2] | Potency [3] | Potency [9]

CCCCCCCN
inactive: Potency [6] | Potency [7] | Potency [1] | Potency [2] | Potency [3] | Potency [5] | Potency [8]

NCc1ccccc1Sc1ccccc1CO
inactive: Potency [6] | Potency [7] | Potency [1] | Potency [2] | Potency [3] | Potency [4] | Potency [5] | Potency [8]

O=C(O)CNCC(=O)O
inactive: activity change, negative = cytotoxicity [6] -6.84% [at 5.95 µM] | viability change, negative = cytotoxic [7] -0.385% [at 6.95 µM] | activation [1] -0.0292% [at 6.95 µM] | activity change, negative = cytotoxicity [2] -2.31% [at 6.95 µM] | activity, negative = cytotoxicity [3] 0.267% [at 8.39 µM] | viability change, negative = cytotoxic [4] 2.06% [at 6.97 µM] | activation [5] -4.84% [at 6.97 µM] | activation [8] 1.94% [at 6.98 µM]

O=C(NCCO[N+](=O)[O-])c1cccnc1
inactive: Potency [6] | Potency [7] | Potency [1] | Potency [2] | Potency [3] | Potency [4] | Potency [8]
